Assay in all cases: NCI-60 one-dose screen, 48 h (100 = growth as untreated, 0 = no growth, -100 = all killed)
The subject of one experiment is BT-549 breast. The settings on record: 10 µM unless noted.
For a further experiment, the system named is MDA-MB-435 melanoma. The conditions noted are these: 10 µM unless noted.
A further experiment deals with MCF7 breast. The settings on record: 10 µM.
A further experiment concerns HCT-116 colon. The conditions noted are these: 10 µM unless noted.
The next experiment deals with HCC-2998 colon. The conditions noted are these: 10 µM unless noted.
A further experiment deals with KM12 colon. The settings on record: 10 µM unless noted.
In another experiment the test system is SW-620 colon. The settings on record: 10 µM unless noted.

Among the data in PubChem BioAssay (NCI) are growth values, retold here.

This is part of a sample that, as a whole, favours compounds with a hit. Of some 83,000 tested, about 20% had one in any assay.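 Results are percent growth after 48 hours of single-concentration exposure. 100 means growth as in untreated cells, lower positive values show inhibition; negative values down to -100 show cell death.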 Unmarked numbers belong to inactive results. Activity calls are given as the source filed them. The calls were made as follows: active = growth percent below 10; inactive = the rest.

With `CCOc1cccc(/C=N\Nc2nc(=O)cc(C(=O)OC)s2)c1O`, the growth was 85.4% in the experiment on BT-549 breast; 91.6% in the experiment with MDA-MB-435 melanoma; 8.66% (active) in the experiment with MCF7 breast; 22% in the experiment with HCT-116 colon; 78% in the experiment on HCC-2998 colon; 75.3% in the experiment with KM12 colon.

As for `CC(=O)c1ccc(NC(=O)Nc2ccc(S(=O)(=O)Nc3ccc(Cl)nn3)cc2)cc1`, the growth in the experiment with BT-549 breast was 107%; in the experiment with MDA-MB-435 melanoma, 107%; in the experiment with MCF7 breast, 99.1%; with HCT-116 colon, 105%; in the experiment on HCC-2998 colon, 107%; in the experiment on KM12 colon it was 103%.

Take `O=C(/C=C/c1ccc(Cl)cc1)c1ccc(Nc2nc(NCCO)nc(N3CCOCC3)n2)cc1`: the growth was 85% in the experiment on BT-549 breast; 50.4% in the experiment on SW-620 colon; 9.73% (active) in the experiment on MCF7 breast; 18.6% in the experiment on HCT-116 colon; 99% in the experiment on HCC-2998 colon; 28.5% in the experiment with KM12 colon.

For the molecule `Oc1c(CN2CCN(c3ccccc3F)CC2)cc(Br)c2cccnc12`, the growth is -53.8% (active) in the experiment with BT-549 breast; -13.5% (active) in the experiment on SW-620 colon; 9.33% (active) in the experiment with MCF7 breast; -36.4% (active) with HCT-116 colon; 30.7% in the experiment on HCC-2998 colon; 0.135% (active) in the experiment on KM12 colon.

Turning to `NCCOc1ccccc1/C=C1\c2ccccc2-c2ccc([N+](=O)[O-])cc21`, the growth in the experiment on BT-549 breast was 84.8%; in the experiment with SW-620 colon, -82.4% (active); with MCF7 breast it was -60.9% (active); in the experiment on HCT-116 colon, -95.3% (active); in the experiment on HCC-2998 colon, -53.3% (active); with KM12 colon, -59.9% (active).

Take `COc1ccc(Cn2c(Br)c3c(c2Br)-c2nc(NC(=O)c4ccc(OC)cc4)sc2CC3)cc1`: the growth with BT-549 breast is 84.2%; with MDA-MB-435 melanoma it was 61.8%; in the experiment with MCF7 breast it was 78.5%; in the experiment with HCT-116 colon, 75.9%; in the experiment with HCC-2998 colon it was 108%; with KM12 colon it was 79.9%.

Regarding `COc1ccc(/C=C2\SC(=Nc3ccccc3)NC2=O)cc1`, the growth with BT-549 breast was -72.2% (active); in the experiment on SW-620 colon, -74.2% (active); in the experiment with MCF7 breast, -85% (active); in the experiment on HCT-116 colon, -82.2% (active); in the experiment with HCC-2998 colon, -87.5% (active); in the experiment with KM12 colon, -89.6% (active).

As to `CCCCCCCCCCOC(=O)c1ccccc1C(=O)OCCCC`, the growth in the experiment with BT-549 breast was 114%; in the experiment with SW-620 colon it was 102%; in the experiment with MCF7 breast, 102%; in the experiment on HCT-116 colon, 84.9%; in the experiment on HCC-2998 colon it was 108%; with KM12 colon, 105%.

`O=c1nc2sc3nc4ccccc4cc3cc-2s1`: the growth was 112% in the experiment on BT-549 breast; 107% in the experiment on SW-620 colon; 98.1% in the experiment with MCF7 breast; 102% with HCT-116 colon; 106% with HCC-2998 colon; 129% with KM12 colon.

Turning to `N#C/C(=C\c1c(-c2ccccc2)[nH]c2ccccc12)S(=O)(=O)c1ccccc1`, the growth was 51.7% with BT-549 breast; 28.6% in the experiment with SW-620 colon; 14% in the experiment with MCF7 breast; 36.8% in the experiment with HCT-116 colon; 57% with HCC-2998 colon; 25.1% with KM12 colon.

As for `CSc1nc2c(c(=O)[nH]1)N=C1c3ccccc3C(=O)C1C(c1ccccc1)N2` (configuration not stated), the growth with BT-549 breast is 40%; with SW-620 colon, 29.8%; with MCF7 breast, 17.3%; in the experiment on HCT-116 colon, 21.8%; in the experiment with HCC-2998 colon, 53.1%; in the experiment on KM12 colon it was 28.1%.

Take `Nc1ccc(-c2ccc(-c3ccccc3N)c3[nH]c4ccccc4c23)cc1`: the growth in the experiment on BT-549 breast is 53.2%; with SW-620 colon, 29.5%; in the experiment with MCF7 breast it was 19.6%; in the experiment on HCT-116 colon, 22.6%; with HCC-2998 colon, 42.1%; in the experiment on KM12 colon, 23.6%.
